In all, about 33,000 sequences were measured (“E-score (-0.5 to 0.5)”: median about -0.032, highest 2% from about 0.36 on). This excerpt belongs to a sample that is enriched for the highest values.
Molecular target: T1, Sko1 (UniProt Q02100)
T1 sequence: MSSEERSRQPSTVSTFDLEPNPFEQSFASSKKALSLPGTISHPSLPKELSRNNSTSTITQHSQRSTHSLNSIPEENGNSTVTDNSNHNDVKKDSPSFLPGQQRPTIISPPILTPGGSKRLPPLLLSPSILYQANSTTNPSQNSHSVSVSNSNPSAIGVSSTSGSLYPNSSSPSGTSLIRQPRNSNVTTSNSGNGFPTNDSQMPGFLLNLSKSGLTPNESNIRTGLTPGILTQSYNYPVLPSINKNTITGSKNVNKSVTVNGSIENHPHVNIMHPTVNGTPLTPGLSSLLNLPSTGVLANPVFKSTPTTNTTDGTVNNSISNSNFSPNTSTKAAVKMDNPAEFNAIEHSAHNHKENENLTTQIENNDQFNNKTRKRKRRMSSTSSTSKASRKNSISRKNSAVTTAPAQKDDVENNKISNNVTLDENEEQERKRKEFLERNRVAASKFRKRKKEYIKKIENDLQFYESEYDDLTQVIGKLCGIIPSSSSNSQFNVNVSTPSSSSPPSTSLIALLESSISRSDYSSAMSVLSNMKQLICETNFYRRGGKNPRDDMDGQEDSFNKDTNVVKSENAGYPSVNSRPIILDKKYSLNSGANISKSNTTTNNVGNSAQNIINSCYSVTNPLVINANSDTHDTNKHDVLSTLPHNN
Assay: PBM E-score (8-mer binding enrichment) (E-score (-0.5 to 0.5)); higher = stronger / more preferred TF binding
Conditions: protein concentration: 200 nM; construct: GST-full length
Outline: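 Using PURExpress in vitro transcription/translation, GST-tagged yeast transcription factors were made in full-length or DNA-binding-domain form. These were applied at about 100-200 nM to double-stranded universal all-10-mer Agilent arrays, and bound protein was detected with fluorescent anti-GST. Scans were normalised with masliner before the Universal PBM Analysis Suite assigned E-scores to ungapped eight-base words pooled with their reverse complements.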

| Sequence | PBM E-score |
| --- | --- |
| GGTCGTAA | 0.249 |
| CTTCGGTC | -0.0632 |
| AAGTAATG | 0.0878 |
| CGTAACCC | 0.289 |
| AATGGGAC | -0.215 |
| ACTCCTAC | 0.0364 |
| GTCGGAAC | -0.0708 |
| CGTCATCC | 0.475 |
| CGTGCGTA | 0.382 |
| ATTACTCG | 0.204 |
| GGTCGTCA | 0.38 |
| GCGGTCCA | -0.323 |
| CACTGACA | 0.0149 |
| CCGTAAAA | 0.053 |
| ATTGCGAG | -0.0027 |
| ATTTAGTA | 0.25 |
| ATTACATG | 0.324 |
| GCATCTCC | -0.341 |
| ATGACCCG | -0.254 |
| CAACATCA | 0.294 |
| CTTCCTGC | -0.256 |
| CACTGACG | 0.424 |
| CTGACGAC | 0.342 |
| CGCACGCA | 0.211 |
| GTCGTAAA | 0.282 |

| Sequence | PBM E-score |
| --- | --- |
| TGCTTCCA | -0.067 |
| AAGATTAG | 0.062 |
| GTCAACCA | 0.0809 |
| ACATACGT | 0.459 |
| GGTCAGAA | -0.206 |
| GAACGTTA | 0.18 |
| CATGACTC | -0.0516 |
| GCCTAGAA | -0.121 |
| CGTCACAC | 0.437 |
| AAGGTTGT | 0.00278 |
| CCGTCAAC | -0.0749 |
| ACACGTAA | 0.472 |
| CCGTAACC | -0.0904 |
| TCAAACGA | 0.102 |
| ATACGTCG | 0.422 |
| ACGTGGTC | 0.364 |
| AAATGACA | 0.272 |
| CCGTACTA | 0.00949 |
| CGGACGTA | 0.353 |
| AGAACCAG | -0.306 |
| CTGACGTA | 0.489 |
| CGTTTTGC | 0.177 |
| AGGTATAG | -0.141 |
| CTGACGTC | 0.482 |
| ACGTGGTA | 0.391 |

| Sequence | PBM E-score |
| --- | --- |
| AATTCAAA | 0.193 |
| AGGACGTA | 0.374 |
| CACTACCA | -0.029 |
| AAGTGACC | -0.141 |
| TGATTCAA | 0.144 |
| AACCCAAG | -0.00525 |
| TCGAGTCA | -0.00474 |
| CGTAACTA | 0.381 |
| ACGTGCCG | 0.243 |
| AACACGGC | -0.255 |
| ATGATGTA | 0.459 |
| GCTCGACA | -0.181 |
| AGTAAGGC | -0.0198 |
| GCCCGTAA | 0.172 |
| AGTGAGGC | 0.0161 |
| AACGTAAA | 0.425 |
| CACGAATA | 0.265 |
| CGCCCTGC | -0.236 |
| GTCGTCAC | 0.41 |
| ATGCGTCA | 0.467 |
| TAATGCAA | 0.0655 |
| AACGTAGC | 0.349 |
| ACACACGT | 0.433 |
| GTAATGAA | 0.281 |
| AGGCCCAT | -0.288 |

| Sequence | PBM E-score |
| --- | --- |
| AATTACTA | 0.195 |
| AACGTATG | 0.431 |
| CCTGGTAA | -0.124 |
| ACGTATCA | 0.438 |
| GCCGTAAA | 0.107 |
| GTCACGCA | 0.25 |
| AAGACGTA | 0.454 |
| TAAGCAGA | -0.00339 |
| CCGTGACG | 0.396 |
| CGTATGTA | 0.367 |
| CGTCAGTA | 0.327 |
| CCCCCCAC | -0.372 |
| AAGTCACA | 0.0509 |
| TCGTAACA | 0.275 |
| ATACTTTC | 0.0725 |
| ACGTGGCA | 0.297 |
| GGCAGATA | -0.0846 |
| AACGTATC | 0.353 |
| TATCATCA | 0.272 |
| ATTTCAAC | 0.0828 |
| AAGCACGG | -0.00706 |
| ATAATATA | 0.268 |
| CCCACTGC | -0.115 |
| ATGTGAGC | -0.00412 |
| GTCTGCCA | -0.00797 |

| Sequence | PBM E-score |
| --- | --- |
| AGTATACA | 0.0979 |
| AACAGGTT | -0.0299 |
| AGTCACAC | -0.0301 |
| TCACGTGA | 0.336 |
| GACGTCGA | 0.364 |
| AGGTAGTG | -0.0666 |
| ACACGAGT | -0.0245 |
| AGGTGTAT | 0.075 |
| GAAGCACC | -0.0674 |
| CCGGATTC | -0.0976 |
| AACTTTAC | 0.171 |
| TCCCGTCA | 0.218 |
| AAACAGCT | -0.0726 |
| GGACCGCC | -0.415 |
| GCCTTAGC | -0.113 |
| CAAAGAAG | -0.00535 |
| ATACGTCC | 0.369 |
| ACGTAGGG | 0.425 |
| ATAATAGC | 0.0417 |
| CTTACGCC | 0.193 |
| ACGTAGCA | 0.412 |
| ATAATACA | 0.208 |
| CCATTGAG | 0.00857 |
| ATTACATC | 0.403 |
| ACGCACAA | 0.262 |

| Sequence | PBM E-score |
| --- | --- |
| GAGGTTCC | -0.182 |
| CTCGTATA | 0.0394 |
| TACACGTA | 0.453 |
| ACGTCTCC | 0.322 |
| TAACGTGA | 0.274 |
| CCCGCTAC | -0.15 |
| GCGTGGTA | -0.0393 |
| GTGTCGTA | 0.312 |
| GGTAACGA | 0.0123 |
| AGCGTACT | -0.0878 |
| CAAGTCTA | -0.0923 |
| ACTTAAAA | 0.241 |
| ACGTCAAA | 0.447 |
| GTGAATGA | 0.231 |
| CGCTTGCA | -0.102 |
| GTCATTGA | 0.416 |
| CTCACGAA | 0.138 |
| CCAAAGAC | -0.098 |
| AGTCACGC | 0.167 |
| AGTGCTGG | -0.111 |
| AAGTCGAC | 0.0592 |
| ACGCACAT | 0.387 |
| CGCACTGA | 0.0222 |
| AAACGCAT | 0.0801 |
| GATGACAC | 0.257 |

| Sequence | PBM E-score |
| --- | --- |
| ATGTGCAC | -0.0142 |
| AGGTGGTG | -0.0259 |
| ATCGTCCC | -0.0614 |
| TACACCGA | -0.177 |
| CATAATAC | 0.3 |
| ATTTAGTG | 0.0842 |
| AATTACAC | 0.0946 |
| GCACGTAC | 0.34 |
| AATGATGG | 0.189 |
| CTCGGCGA | -0.0899 |
| CGTATGTC | 0.321 |
| AATTACGT | 0.492 |
| ACATGACA | 0.217 |
| GCTTACGA | 0.238 |
| CTCTGATA | 0.0155 |
| AACCGCTT | -0.113 |
| CGATTGGA | -0.0798 |
| AACGTTCT | 0.167 |
| GCTCGTGA | -0.116 |
| CCGACCAC | -0.182 |
| GACCAGCA | -0.185 |
| GGGCGTAA | -0.0261 |

Reference: the supplement of paper PMC3334620
